IEC-6 cytotox: kills IEC-6 intestinal cells in KLF5 counter-screen | hit rate 0.78% among 290,000 | AID 1825 | IEC-6 cytotoxicity, luminescence viability | inhibition, % at 5 µM; in the data active means inhibition above about 22%;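 further: 0% = plate median of test compound wells and 100% = cytotoxic reference compound wells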
APP 5UTR inh: APP translation inhibition; SH-SY5Y APP 5'UTR-luciferase reporter, luminescence; inhibition, % at 2 µM; hit rate 0.82% among 190,000;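 active means inhibition above a set limit, derived from the sample mean plus 3 SD, cut at about 45% in these data; inconclusive means one replicate passes the limit while the other fails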
Ba/F3 V617F tox: loss of viability in JAK2V617F-driven Ba/F3 cells; inhibition, % at 5.6 µM; Ba/F3 EpoR-JAK2V617F viability, ATP luminescence; AID 1446; hit rate 1.1% among 220,000;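 active means inhibition above the campaign mean plus 3 SD over all tested compounds, cut at about 24% in these data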;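 further: cytokine-independent growth of Ba/F3 cells driven by EpoR plus mutant JAK2; 0% = DMSO-treated cells and 100% = JAK inhibitor I control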
aSyn 5UTR inh: MLPCN primary screen, SNCA 5' untranslated region; alpha-synuclein 5'UTR reporter, inhibitor activity; inhibition, % (tested at 7.5 µM); hit rate 0.82% among 300,000; AID 1813; in the data active means inhibition above about 60%; inconclusive means no clear call, values can overlap the other calls;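 further: H4 neuroglioblastoma cells stably carrying SNCA 5'UTR luciferase fusion; 0% = DMSO wells and 100% = positive control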
BaF3 tox: reduces parental Ba/F3 cell viability, JAK2V617F counter-screen; AID 1486; hit rate 1.1% among 220,000; inhibition, % at 5.6 µM; CellTiter-Glo ATP luminescence;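 active means inhibition above a per-campaign cutoff, the mean inhibition of all tested compounds plus 3 SD, cut at about 27% in these data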;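 further: 0% = DMSO wells and 100% = JAK Inhibitor I control wells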
KLF5 inh: suppresses KLF5 promoter-driven expression. inhibition, % at 5 µM. hit rate 0.23% among 290,000. DLD-1 KLF5 promoter-luciferase reporter, luminescence;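 active means inhibition above a per-plate limit of that plate's mean compound inhibition plus 3 SD, cut at about 60% in these data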;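 further: 0% = DMSO wells and 100% = LY294002 at 200 µM; higher means less KLF5 promoter-driven luciferase light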
BaF3 parental 2: reduces parental Ba/F3 viability, JAK2V617F counter-screen; shares compounds with Ba/F3 V617F tox; CellTiter-Glo luminescence; cells kept alive by added IL-3; inhibition, % at 5.6 µM; hit rate 31% among 580; AID 1520;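 active means cell growth inhibition above the hit limit set in the earlier mutant JAK2 cell screen, cut at about 27% in these data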;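 further: plate controls were DMSO-treated cells for no effect and JAK Inhibitor I control wells for full effect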
JAK2V617F confrm: confirmation: loss of viability in JAK2V617F-dependent Ba/F3 cells | Ba/F3 EpoR-JAK2V617F viability, CellTiter-Glo luminescence | inhibition, % at 5.6 µM | hit rate 66% among 580 | shares compounds with Ba/F3 V617F tox | AID 1521;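 active means mean inhibition above the hit cutoff derived in the earlier primary screen, cut at about 25% in these data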;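 further: 0% = DMSO-treated cells and 100% = JAK inhibitor I control wells; higher means lower luminescence from reduced cell ATP and viability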
* hit, by the source's call; ? = inconclusive; / = no result shown. An excerpt weighted towards active compounds, which were near 2.2% of everything screened.

SMILES	IEC-6 cytotox	APP 5UTR inh	Ba/F3 V617F tox	aSyn 5UTR inh	BaF3 tox	KLF5 inh	BaF3 parental 2	JAK2V617F confrm
COCCNC(=O)C(c1ccccc1F)N(C(=O)C(=O)NC1CCCC1)C1CCCCC1 (stereo not given)	3	-8	0	-26	2	-25	/	/
Cc1ccc(C2C(/C=C3/SC(=S)NC3=O)=C(c3cccs3)Oc3ccccc32)cc1 (stereo not given)	2	2	-2	20	2	-4	/	/
C/C(=N\NC(=O)c1ccccn1)c1ccc(Cl)cc1	3	/	-3	-45	2	-126	/	/
CC(C)(C)SCCNS(=O)(=O)c1ccccc1	0	21	99*	11	-2	-2	-5	-12
Cc1nc(Nc2ccc3c(c2)OCCO3)c2oc3ccccc3c2n1	20	-15	59*	-26	7	-43	-5	3
Cc1cccc(N2CCN(Cc3cn(C)nc3-c3ccccc3F)CC2)n1	54*	74*	24*	-8	18	24	76*	97*
CCOC(=O)c1c(NC(=O)C(C)N2CCN(C(=O)c3ccco3)CC2)sc2c1CCCC2 (stereo not given)	-4	-1	28*	43	4	4	-5	-11
Nc1ccc(SCc2cccnc2)cc1	-2	/	/	-1	/	-15	/	/
O=C(COc1ccc(Br)cc1)N/N=C1\SCC(=O)N1c1ccc(F)cc1	-4	1	-4	1	3	-14	/	/
CC(C)(C)OC(=O)N[C@@H](Cc1ccccc1)c1nnc(S(=O)(=O)Cc2cccc(F)c2)o1	-7	53*	44*	18	8	-34	6	72*
Cc1ccc([N+](=O)[O-])c(C(=O)N/N=C/c2cccs2)c1	1	/	5	-56	-3	-56	/	/
CCCCN(C(=O)c1cccc(-n2cccc2)c1)c1c(N)n(Cc2ccccc2)c(=O)[nH]c1=O	/	/	/	3	/	/	/	/
Cc1ccc(C23CC4CC(CC(CC(=O)N5CCOCC5)(C4)C2)C3)cc1	-2	11	97*	3	5	1	3	16
COc1c(Cl)cc(C(=O)NN)cc1Cl	52*	92*	42*	99*	21	15	-6	-2
Nc1ccc2c(c1)C(=O)C(=O)c1ccccc1-2	5	88*	44*	130*	14	-58	107*	99*
O=c1c2[nH]cnc2n(-c2cccc(F)c2)c(=O)n1Cc1ccccc1	-10	/	/	41	/	-14	/	/
CCOC(=O)/C=C/S(=O)(=O)c1ccc(NC(C)=O)cc1	5	74*	58*	-58	4	-15	21	24*
Cc1ccccc1Oc1cc(-n2ncc(Cl)c(Cl)c2=O)ncn1	-5	95*	34*	/	9	-20	100*	100*
O=C(NCCCNC(=O)c1ccc(F)cc1)c1ccc(F)cc1	3	/	/	17	/	-19	/	/
O=c1oc2ccccc2c2c1ncn2CCN1CCOCC1	6	-9	61*	-4	12	-6	1	11
CN1CCN(c2ccc([N+](=O)[O-])cc2C(=O)c2ccccc2)CC1	1	12	3	2	5	-5	/	/
C/C(=N\NC(=O)c1nnn(-c2nonc2N)c1CN(C)c1ccccc1)c1ccc(O)cc1	-9	/	/	18	/	-24	/	/
Cc1ccc(NC(=O)CSc2nnc(-c3ccco3)c(-c3ccco3)n2)cc1	-20	31	1	22	1	-6	/	/
Cc1ccc2nc(-c3ccc(O)c(O)c3)cn2c1	19	/	/	22	/	-63	/	/
CCN(CC)CCCNC(=O)c1cc(-c2ccc(Cl)cc2)on1	-1	-12	24*	-8	1	-4	0	-1
SMILES	IEC-6 cytotox	APP 5UTR inh	Ba/F3 V617F tox	aSyn 5UTR inh	BaF3 tox	KLF5 inh	BaF3 parental 2	JAK2V617F confrm
O=C(NCCC1=CCCCC1)c1cccc(S(=O)(=O)N2CCCCC2)c1	/	/	/	10	/	/	/	/
Cc1ccc(N(CC(O)CN2C(=O)NC(C)(C)C2=O)S(=O)(=O)c2ccc(C)cc2)cc1 (stereo not given)	1	/	25*	-16	2	1	0	-1
Cc1ccc(C)c(Sc2ccc(NC(=O)CCl)cc2)c1	6	60*	50*	-14	4	-14	7	86*
NC(N)=NN=C1CCCCCCCCCCC1	-6	/	49*	26	22	13	29*	68*
Cc1ccc(NC(=S)N(CCCN2CCC(C)CC2)Cc2ccco2)cc1C	-4	5	25*	-4	14	-27	29*	46*
Cc1ccccc1CS(=O)(=O)c1nnc([C@H](CC(C)C)NC(=O)OC(C)(C)C)o1	11	36	47*	8	2	-7	-2	55*
CCCC(C)NC(=S)NC(=O)c1cc(S(=O)(=O)N2CCOCC2)ccc1C (stereo not given)	-3	-18	-1	41	4	14	/	/
Cc1ccc(S(=O)(=O)NCCn2nc(C)cc2C)cc1	0	/	/	7	/	-10	/	/
CS(=O)(=O)N(CC(=O)Nc1cccc(Br)c1)Cc1ccccc1	-2	/	/	29	/	-30	/	/
O=C(/C=C/c1c[nH]c2ccccc12)c1ccccc1	0	-117	3	-330	5	-51	/	/
CC1(C)Cc2c(c(N3CCOCC3)nc3sc4c(NCc5ccccc5)nnnc4c23)CS1	-4	-16	-3	68*	4	-22	/	/
O=C(CCl)Nc1ccc(N=Nc2ccccc2)cc1	-5	-31	28*	-63	2	-107	19	94*
CC(=O)c1nn(-c2cccc(Br)c2)cc1C(=O)c1ccccc1	-1	6	56*	28	14	-17	0	-1
CCOc1ccccc1CNC(=O)c1cc2oc3ccccc3c2n1CC	-1	/	-4	66*	2	-22	/	/
CN1CCN(C(=S)Nc2ccc(Cl)cc2)CC1	-8	-16	27*	-7	14	-33	23	46*
COc1ccc(OC)c(NC(=O)c2nnn(Cc3ccccc3C)c2N)c1	7	-9	24*	40	20	32	37*	30*
CC(=O)O[C@H](CC(=O)O)C[N+](C)(C)C	/	/	/	7	/	/	/	/
O=C(Oc1nsnc1N1CCOCC1)N1CCOCC1	0	-2	-4	-10	-2	-3	/	/
COc1ccc(C)cc1NC(=O)C1CCN(C(=O)Cc2ccccc2)CC1	2	2	41*	-15	8	1	0	4
Cc1nc([N+](=O)[O-])c(Sc2nc3ccccc3[nH]2)n1Cc1ccccc1	9	13	4	-3	3	-4	/	/
CC(C)c1ccc(/C=C2\SC(=S)N(CCC(=O)N3CCCCC3CCO)C2=O)cc1 (stereo not given)	-7	/	/	-19	/	36	/	/
O=C(CC1CC2CCC1C2)NCCc1ccc(Cl)cc1 (stereo not given)	1	/	/	-24	/	-27	/	/

Compound activity as filed in PubChem.
